Activity calls are given as the source filed them. Rule for the calls: active = hit-call score of the fitted dose curve at least 0.9, where 1 is the maximum; inconclusive = response in the unintended direction; inactive = score below 0.9.
These molecules were tested against Muscarinic acetylcholine receptor M5 (Homo sapiens) (UniProt P08912) (assay: NVS_GPCR_hM5: NovaScreen (NVS) G Protein-Coupled Receptor Assay for human Muscarinic, M5 Receptor (AID 2283275)).
Description: NVS_GPCR_hM5 is a biochemical, single-readout assay that uses extracted gene-proteins from CHO in a cell-free assay. Measurements were taken 1 hour after chemical dosing in a 96-well plate.NVS_GPCR_hM5 is one of one assay component(s) measured or calculated from the NVS_GPCR_hM5 assay. It is designed to make measurements of radioligand binding, a form of binding reporter, as detected with scintillation counting signals by Filter-based radiodetection technology.Data from the assay component NVS_GPCR_hM5 was analyzed into 1 assay endpoint. This assay endpoint, NVS_GPCR_hM5, was analyzed in the positive analysis fitting direction relative to DMSO as the negative control and baseline of activity. Using a type of binding reporter, loss-of-signal activity can be used to understand changes in the binding as they relate to the gene CHRM5. Furthermore, this assay endpoint can be referred to as a primary readout, because the performed assay has only produced 1 assay endpoint. To generalize the intended target to other relatable targets, this assay endpoint is annotated to the gpcr intended target family, where the subfamily is rhodopsin-like receptor.
Binding assays used specific radioligands (tritiated, iodinated) with non-radioactive competitive displacement ligands in agonist or antagonist protocols (as indicated) and various reference compounds and inhibitors to titrate specific binding to receptors and transporters. Most enzyme assays (CYPs, kinases, phosphatases, proteases, HDACs) used recombinant protein and specific substrates (fluorescence mostly, some colorimetric and radioactive) and inhibitors, followed by a biochemical separation of substrate and product. All assays for the biochemical HTS were initially run in duplicate at a single concentration (10 uM for CYP450 assays and 25 uM for all others). Assay-chemical combinations meeting a pre-defined threshold (e.g., 30% inhibition and other criteria defined below) were then run in singleton concentration-response format with maximum concentration of 20 uM for CYPs and 50 uM for all others. Each assay was run with positive and negative controls, and concurrent controls on every plate. The follow-up (secondary) screen tested active chemical-pairs in concentration series, as well as a few additional assays not tested in the primary screen, some selected negative inactives, and several cases re-run in the concentration series for confirmatory purposes.

Chain of Muscarinic acetylcholine receptor M5 (Homo sapiens) (P08912 whole entry, looked up): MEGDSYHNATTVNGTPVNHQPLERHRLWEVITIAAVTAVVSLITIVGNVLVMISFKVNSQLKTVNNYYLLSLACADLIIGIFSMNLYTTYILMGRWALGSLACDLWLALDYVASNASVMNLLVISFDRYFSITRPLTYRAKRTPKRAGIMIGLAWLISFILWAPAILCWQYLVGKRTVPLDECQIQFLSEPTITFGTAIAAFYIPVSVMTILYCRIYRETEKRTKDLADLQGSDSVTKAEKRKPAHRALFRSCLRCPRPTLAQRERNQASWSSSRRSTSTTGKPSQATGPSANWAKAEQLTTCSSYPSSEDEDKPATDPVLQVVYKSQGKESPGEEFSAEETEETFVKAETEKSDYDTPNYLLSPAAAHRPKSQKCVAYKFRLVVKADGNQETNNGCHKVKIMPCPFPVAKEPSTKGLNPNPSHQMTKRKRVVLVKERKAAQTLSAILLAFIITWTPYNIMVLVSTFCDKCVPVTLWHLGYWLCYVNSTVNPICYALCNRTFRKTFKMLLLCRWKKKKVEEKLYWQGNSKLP

Row | SMILES | AC50 | outcome
1 | COc1cccc(-c2ccc(/C=C\CN3CCCCCC3)cc2Cl)c1 | 6.57 µM (active) | –
2 | Cc1[nH]cnc1C[C@H]1CCc2c(C)c3ccccc3n2C1=O | 11.9 µM (active) | –
3 | CN(C)c1ccc(N=NS(=O)(=O)O)cc1 | – | inactive
4 | CC[C@H]1CC[C@H](NCc2cc3c(cc2OC)[C@H]2C[C@H]2C(=O)N3C)[C@H](c2ccccc2)N1 | 7.73 µM (active) | –
5 | COCCOc1cc2cc(C(=O)NC3CCN(C(C)C)CC3)n(CC(=O)Nc3ccc(Cl)cn3)c2cn1 | – | inactive
6 | CCc1cc(SCc2sc(-c3ccc(C(F)(F)F)cc3)nc2CN2CCN(c3ccc(OC)cc3)CC2)ccc1OCC(=O)O | 9.13 µM (active) | –
7 | Nc1ccc(Nc2ccccc2)cc1 | – | inactive
8 | CCOC(=O)c1ccc(C2CCC(NC[C@H](O)COc3ccc(O)c(NS(C)(=O)=O)c3)CC2)cc1 (stereo partly specified) | 3.42 µM (active) | –
9 | CCOC(=O)COc1ccc2c(c1)CC(NCC(O)c1cccc(Cl)c1)CC2 (stereo unspecified) | 3.75 µM (active) | –
10 | CNS(=O)(=O)c1cc(C(=O)N2CCC(CCN3C4CCC3CC(n3c(C)nc5ccccc53)C4)(c3cccc(F)c3)CC2)c(Cl)cc1F (stereo unspecified) | – | inactive
11 | CCCN(C1CCN(C(=O)C2CCNCC2)CC1)[C@@H]1CCc2ccc(OC)cc2C1 | 0.0807 µM (active) | –

Reference: PubChem BioAssay (EPA / NIEHS)
